Drawing on PubChem BioAssay (EPA / NIEHS), this text covers outcome and AC50 for 40 compounds.

One may read the AC50 as the midpoint of the concentration-response curve, whichever way the signal moves.

Records with an inconclusive call do not appear. Calls of active or inactive are those of the source. The calls were made as follows: active = hit-call score of the fitted dose curve at least 0.9, where 1 is the maximum; inconclusive = response in the unintended direction; inactive = score below 0.9.

Read-out in this test: glucuronosyltransferase (UGT1A1), UGT1A1 (gene 54658)
In words: CLD_UGT1A1_24hr: CellzDirect (CLD) Gene Expression Assay for glucuronosyltransferase (UGT1A1) at 24 hours (AID 2283696). The procedure:
CLD_24hr is a cell-based, multiplexed-readout assay that uses hepatocyte, a human liver primary cell, with measurements taken at 24 hours after chemical dosing in a 96-well plate.CLD_UGT1A1_24hr is one of 16 assay component(s) measured or calculated from the CLD_24hr assay. It is designed to make measurements of mRNA induction, a form of inducible reporter, as detected with chemiluminescence signals by Quantitative Nuclease Protection Assay (qNPA) technology.Data from the assay component CLD_UGT1A1_24hr was analyzed at the endpoint, CLD_UGT1A1_24hr, in the positive analysis fitting direction relative to DMSO as the negative control and baseline of activity. Using a type of inducible reporter, gain-of-signal activity can be used to understand changes in the reporter gene as they relate to the gene UGT1A1. Furthermore, this assay endpoint can be referred to as a primary readout. To generalize the intended target to other relatable targets, this assay endpoint is annotated to the transferase intended target family, where subfamily is glucuronosyltransferase.
Human hepatocyte cultures were treated daily for two consecutive days with fresh dosing solutions containing appropriate concentrations of the 320 ToxCast chemicals (chemical identities were blinded to CellzDirect and other ToxCast collaborators), vehicle control (0.2% DMSO), and positive control inducers as summarized in Table 1. Due to the large number of treatment groups and chemicals examined, the ToxCast chemicals were divided into two groups (spanning two independent cultures of hepatocytes from separate donor preparations (Hu778: ToxCast plates 1 and 2; Hu776: ToxCast plates 3 and 4). Each preparation of human hepatocyte cultures was treated with respective vehicle control, medium only control, set of six positive controls/reference chemicals for the five hepatic receptor pathways, and a subset of eight of the ToxCast chemicals (indoxacarb, pyrithiobac-sodium, norflurazon, cyhalofop-butyl, methomyl, thiram, acetochlor, and propiconazole). These replicate data, coupled with internal replicates designed within the blinded ToxCast chemical library, provided additional data to evaluate interindividual differences between hepatocyte preparations and their potential impact on chemical profiles.Cell morphology and integrity were evaluated using phase-contrast microscopy as an indicator of hepatocyte cell health (Tyson & Green, 1987). Cultures for each treatment group (i.e., media, vehicle [0.2% DMSO], positive control inducers [multiple concentrations], and the ToxCast chemicals [multiple concentrations]) were observed and cell morphology was assessed relative to vehicle control cultures at each harvest time point (0, 6, 24, or 48 h). […] Images were evaluated at the conclusion of the study to assess changes in cell integrity and account for the effects of chemical exposure on uncharacteristic changes in concentration-dependent gene expression profiles. The results from these determinations of apparent cytotoxicity were annotated (yes/no) alongside the corresponding qNPA data for reference.At the conclusion of each treatment period, hepatocyte cultures (96-well) were washed with 1 volume of HBSS, lysed by addition of 25 ul ArrayPlate lysis buffer (HTG, Tucson, AZ), and 70 ul/well of Denaturation Oil, denatured by incubation at 95C for 10 min, and frozen at approximately -70C until analysis by nuclease protection assay (qNPA) (Roberts et al., 2007). For qNPA analysis, cell lysates were thawed at 50C for approximately 30 min, qNPA probes were added, and samples were incubated at 95C for 10 min to begin the detection process by denaturing the target RNA, dissociating the duplexes and secondary structure hybridization. At the conclusion of the hybridization period, S1 nuclease reagent was added to each sample to digest all nonprotected nucleotides at 50C for 60-90 min. […]
Regarding `CCCCOCN(C(=O)CCl)c1c(CC)cccc1CC`, the call was inactive. For the compound `COC(=O)NS(=O)(=O)c1ccc(N)cc1`, the result was inactive.

Regarding `CC1(C)CCC(=Cc2ccc(Cl)cc2)C1(O)Cn1cncn1` (stereo not given), the outcome was inactive. Still for that read-out and setting: for `C=CCOC(=O)C(C)(C)OC(=O)c1cc(-n2c(=O)cc(C(F)(F)F)n(C)c2=O)ccc1Cl` the value was “inactive”; for `CCSC(=O)N1CCCCCC1`, “inactive”; for `COc1ccc(-c2ccccc2)cc1NNC(=O)OC(C)C`, “inactive”. `CC(C)NC(=O)N1CC(=O)N(c2cc(Cl)cc(Cl)c2)C1=O`: the compound was called inactive.

With `CC(C)C1(C)N=C(c2ncccc2C(=O)O)NC1=O` (stereo not given), the outcome was inactive. As to `CC(C)N1C(=O)c2ccccc2NS1(=O)=O`, the compound was called inactive. On to `COc1cc(Cl)c(OC)cc1Cl`, for which the result was inactive.

Regarding `N#Cc1c[nH]cc1-c1cccc2c1OC(F)(F)O2`, the result was inactive. Still for that read-out and setting: with `CC(C)N1C(=O)N(c2ccccc2)CSC1=NC(C)(C)C` the entry was “inactive”; with `CCCC(=NOCC)C1=C(O)CC(CC(C)SCC)CC1=O` (stereo not given), “inactive”; with `O=C(O)c1c(Cl)ccc2cc(Cl)cnc12`, “inactive”. Same read-out and setting: with `COCC(C)N(C(=O)CCl)c1c(C)csc1C` (stereo not given) the entry was “inactive”; with `Cc1cnc(C2=NC(C)(C(C)C)C(=O)N2)c(C(=O)O)c1` (stereo not given), “inactive”. On to `CN=C=S`, for which the compound was called inactive. `CNC(=O)Oc1cccc2ccccc12`: the outcome was inactive.

For `CC1(C)CON(Cc2ccccc2Cl)C1=O`, the compound was classed as inactive.

As to `CCCCC(O)(Cn1cncn1)c1ccc(Cl)cc1Cl` (stereo not given), the compound was called inactive.

As to `Nc1cnn(-c2ccccc2)c(=O)c1Cl`, the outcome was inactive. For `CCOc1cc(C(C)(C)C)ccc1C1COC(c2c(F)cccc2F)=N1` (stereo not given), the result was inactive.

As for `COC(=O)NC(=S)Nc1ccccc1NC(=S)NC(=O)OC`, the result was inactive. `CCCCC(C#N)(Cn1cncn1)c1ccc(Cl)cc1` (stereo not given): the result was inactive. Take `COCc1cnc(C2=NC(C)(C(C)C)C(=O)N2)c(C(=O)O)c1` (stereo not given): the call was inactive.

For the compound `N#Cc1c(Cl)cccc1Cl`, the outcome was inactive. In the case of `CCOc1nc(C(Cl)(Cl)Cl)ns1`, the outcome was inactive. Same read-out and setting: for `CS(=O)(=O)c1cc(C(F)(F)F)ccc1C(=O)c1cnoc1C1CC1` the value was “inactive”. On to `COP(=S)(OC)SCn1nnc2ccccc2c1=O`, for which the AC50 was 9.43 µM (active). For the compound `Nc1c(Cl)c(F)nc(OCC(=O)O)c1Cl`, the call was inactive.

With `CCOP(=S)(OCC)Oc1nc(Cl)n(C(C)C)n1`, the AC50 was 0.652 µM (active). Turning to `CC(C)(C)C(=O)C(Oc1ccc(Cl)cc1)n1cncn1` (stereo not given), the outcome was inactive.

As to `CC(C)Nc1nc(Cl)nc(NC(C)C)n1`, the AC50 was 4.11 µM (active).

Consider `Clc1cccc(C(Cl)(Cl)Cl)n1`, for which the result was inactive.

Take `CCCN(CC)CC1COC2(CCC(C(C)(C)C)CC2)O1` (stereo not given): the compound was called inactive. For `COP(=S)(OC)Oc1ccc([N+](=O)[O-])c(C)c1`, the compound was called inactive. As to `O=c1n(Cl)c(=O)n(Cl)c(=O)n1Cl`, the result was inactive.

Regarding `CC(C)=CC1C(C(=O)OCc2coc(Cc3ccccc3)c2)C1(C)C` (stereo not given), the outcome was inactive. For `CCNP(=S)(OC)O/C(C)=C/C(=O)OC(C)C` (stereo not given), the AC50 is 1.7 µM (active). Regarding `CC1(C)C(C=C(Cl)Cl)C1C(=O)OC(C#N)c1cccc(Oc2ccccc2)c1` (stereo not given), the AC50 is 6.01 µM (active).
